In the supplement of paper PMC13380429:

Assays:
[1] = test system: Vero E6 infected with SARS-CoV-2; assay: morphology score (similarity to uninfected cells); higher = more like uninfected cells; details: 24 h
[2] = test system: Vero E6 infected with SARS-CoV-2; assay: SARS-CoV-2 infection rate relative to infected DMSO; higher = more infection, active = 60 or less; details: 24 h

SMILES	morphology score [1]	SARS-CoV-2 infection rate [2]
O=C(Nc1ccc(Cl)cc1)Nc1ccc(Cl)c(Cl)c1 [triclocarban] (10 µM)	0.0739	98.5% (inactive)
CN1CCN(S(=O)(=O)c2ccc(-c3cnc(N)c(C(=O)Nc4cccnc4)n3)cc2)CC1 (0.833333 µM)	0.224	99% (inactive)
O=C(O)c1cc(/N=N/c2ccc(O)c(C(=O)O)c2)ccc1O [olsalazine] (10 µM)	0.062	104% (inactive)
CN1CCN(CC(=O)N2c3ccccc3C(=O)Nc3cccnc32)CC1 [pirenzepine] (10 µM)	-0.00972	108% (inactive)
C=C[C@]1(C)CC[C@@H](C(=C)C)C[C@H]1C(=C)C [beta-elemene] (10 µM)	-0.205	111% (inactive)
Cc1cc(C(=O)O)sc1C(N)C(=O)O (stereo unspecified) (10 µM)	-0.0491	95% (inactive)
C[N+]1(C)[C@@H]2C[C@@H](OC(=O)[C@H](CO)c3ccccc3)C[C@H]1[C@@H]1O[C@@H]12 [methscopolamine] (10 µM)	-0.0273	96% (inactive)
CCOC(=O)C1=C(N)Oc2ccc(Br)cc2C1C(C#N)C(=O)OCC (stereo unspecified) (10 µM)	0.0924	108% (inactive)
CC(COc1ccccc1)NC(C)C(O)c1ccc(O)cc1 (stereo unspecified) [isoxsuprine] (10 µM)	0.0115	109% (inactive)
C[C@H](NC(=O)CNC(=O)c1cccc(Cl)c1)c1ccccc1 (10 µM)	0.0656	102% (inactive)
COc1ccc2cc(C(C)C(=O)Oc3ccc(C(N)=S)cc3)ccc2c1 (stereo unspecified) (10 µM)	0.117	97% (inactive)
Nc1n[n+]([O-])c2ccccc2[n+]1[O-] [tirapazamine] (10 µM)	0.0691	99.5% (inactive)
c1ccc(-c2ccc(CNc3nc(-c4ccccn4)nnc3-c3ccccc3)cc2)cc1 (10 µM)	-0.0584	114% (inactive)
CCOC(=O)c1ccc(-n2cc(Cc3cnc(OCC)nc3)c(=O)nc2SCc2ccc(F)cc2)cc1 (10 µM)	0.18	90.5% (inactive)
CC12CCC(C(=O)N(CCCCN3CCN(c4ccccn4)CC3)C1=O)C2(C)C (stereo unspecified) [piricapiron] (10 µM)	0.11	103% (inactive)
O=C(CN1C2=NCCN2c2ccccc21)c1ccc(-c2ccccc2)cc1 (10 µM)	0.646	35% (active)
Cc1ccc(C(=O)N(CCCN)[C@@H](c2oc3cc(Cl)ccc3c(=O)c2Cc2ccccc2)C(C)C)cc1 (0.833333 µM)	-0.422	115% (inactive)
CCCC(C)(COC(N)=O)COC(=O)NC(C)C (stereo unspecified) (10 µM)	-0.33	116% (inactive)
Cc1cc2ncc(C(=O)NCC(C)(C)NCC(=O)N3CCC[C@H]3C#N)cn2n1 [anagliptin] (10 µM)	-0.112	110% (inactive)
CC(C)(Oc1ccc(Cl)cc1)C(=O)N1CSCC1C(=O)O (stereo unspecified) [timofibrate] (10 µM)	0.0255	106% (inactive)
CCC(NC(C)C)C(O)c1ccc(O)c2[nH]c(=O)ccc12 (stereo unspecified) [procaterol] (10 µM)	0.142	88% (inactive)
COc1cc(-n2c(=S)[nH]c3ccccc3c2=O)c(Cl)cc1Cl [mdivi-1] (10 µM)	-0.0304	112% (inactive)
Cc1cccc(N(C)C(=S)Oc2ccc3ccccc3c2)c1 [tolnaftate] (10 µM)	0.136	104% (inactive)
COc1ccc(S(=O)(=O)N2CCC[C@H]2C(=O)Nc2cc(C)cc(C)c2)cc1 (10 µM)	-0.0886	113% (inactive)
CN[C@H](CC(C)C)C(=O)N[C@H]1C(=O)N[C@@H](CC(N)=O)C(=O)N[C@H]2C(=O)N[C@H]3C(=O)N[C@H](C(=O)N[C@H](C(=O)O)c4cc(O)cc(O)c4-c4cc3ccc4O)[C@H](O[C@H]3C[C@](C)(N)[C@@H](O)[C@H](C)O3)c3ccc(c(Cl)c3)Oc3cc2cc(c3O[C@@H]2O[C@H](CO)[C@@H](O)[C@H](O)[C@H]2O[C@H]2C[C@](C)(NCc3ccc(-c4ccc(Cl)cc4)cc3)[C@@H](O)[C@H](C)O2)Oc2ccc(cc2Cl)[C@H]1O [oritavancin] (10 µM)	0.0399	92% (inactive)
CC(=O)Oc1ccccc1C(=O)O [aspirin] (10 µM)	-0.027	98% (inactive)
CC(COc1ccccc1Cc1ccccc1)N1CCCCC1 (stereo unspecified) [benproperine] (10 µM)	0.214	79% (inactive)
OC(c1ccccc1)(c1ccccc1)C12CC[N+](CCOCc3ccccc3)(CC1)CC2 [umeclidinium] (10 µM)	0.162	101% (inactive)
